From PubChem
Sampled rows, rich in hits. Any-hit rate of the full collection: about 9.5%.
NPSR antagonist = neuropeptide S receptor (human) antagonism, cAMP. Q6W5P4. CHO-NPSR cells, cAMP TR-FRET, antagonist mode. Potency, µM (series often up to 38.3 µM), without a hit: at the highest dose activity change, negative = inhibition, hits mostly inhibitors. 220,000 tested, 1% active. AID 1461; further: nearly all actives have a fitted effect of over 50% in size
Target sequence (Q6W5P4 whole entry, looked up): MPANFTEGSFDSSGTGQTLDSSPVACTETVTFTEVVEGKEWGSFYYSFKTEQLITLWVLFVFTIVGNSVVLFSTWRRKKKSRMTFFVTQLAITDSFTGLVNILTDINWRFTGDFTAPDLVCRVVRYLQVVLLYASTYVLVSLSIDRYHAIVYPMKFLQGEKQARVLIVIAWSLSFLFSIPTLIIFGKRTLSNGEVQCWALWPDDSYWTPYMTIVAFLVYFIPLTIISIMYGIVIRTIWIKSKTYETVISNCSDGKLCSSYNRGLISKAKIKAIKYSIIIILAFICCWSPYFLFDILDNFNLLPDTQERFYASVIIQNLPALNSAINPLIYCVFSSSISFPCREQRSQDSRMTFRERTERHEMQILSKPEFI
HPGD inh = blocks human HPGD enzyme activity; purified HPGD, NADH fluorescence kinetic, PGE2 substrate; Potency, µM, without a hit: at the highest dose activity change, negative = inhibition, hits mostly inhibitors; 150,000 tested, 4.3% active; AID 894; active means well fitted inhibition curve with a large enough effect, not every such curve was filed as active; inconclusive means small, poorly fitted or top-dose-only effect, or another doubt; inactive means no such curve, though single readings can be large or run the other way
Target sequence (P15428 whole entry, looked up): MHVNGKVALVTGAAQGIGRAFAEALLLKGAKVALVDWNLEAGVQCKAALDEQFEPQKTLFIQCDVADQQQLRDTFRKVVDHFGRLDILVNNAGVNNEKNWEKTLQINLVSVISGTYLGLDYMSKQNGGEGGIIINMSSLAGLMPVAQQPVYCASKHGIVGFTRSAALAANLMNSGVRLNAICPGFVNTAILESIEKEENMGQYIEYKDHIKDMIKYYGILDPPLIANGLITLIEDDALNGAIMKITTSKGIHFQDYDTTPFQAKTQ
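20 nM HPGD preincubated 15 min at room temperature with compound in 50 mM Tris-HCl pH 8, 0.01% Tween 20. Started with 1 mM NAD+ and 30 uM prostaglandin E2; NADH fluorescence (360/450 nm) read 5 times over 30-s intervals, last minus first.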
Tau fluor cs = counter-screen for tau fibril formation inhibitors; Potency, µM (titrated, usually from 57.7 µM), for the others: at the highest dose activity change, negative = decrease; 280,000 tested, 0.93% active; tau K18 P301L Alexa594 fluorescence, heparin fibrillization; further: nearly all actives have a fitted effect of over 55% in size
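Human K18 P301L tau (15 uM unlabeled plus 0.24 uM Alexa 594-labeled, final) in 100 mM sodium acetate pH 7 was mixed with compound and 20 uM heparin and incubated 6 hr at 37 C.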
ALDH1A1 block = blocks purified human ALDH1A1 activity. AID 1030. Potency, µM (series often up to 75.3 µM), for inactives: at the top dose activity, negative = inhibition, usual class: inhibitors. 220,000 tested, 7.3% active. P00352. Purified ALDH1A1, NADH fluorescence, propionaldehyde substrate; active means well fitted inhibition curve with a large enough effect, not every such curve was filed as active; inconclusive means small, poorly fitted or top-dose-only effect, or another doubt; inactive means no such curve, though single readings can be large or run the other way;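 further: plate controls were no enzyme wells and a reference inhibitor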
Tau ThT inhib = tau fibrillization inhibition (ThT binding). P10636. recombinant tau K18 P301L, heparin-induced fibrillization, ThT fluorescence. Potency, µM (doses to about 57.4 µM), inactives show at the highest dose activity, negative = inhibition, actives largely listed as inhibitors. 270,000 tested, 2.1% active. AID 1460; further: nearly all actives have a fitted effect of over 55% in size
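Fibril formation assay: tau K18 P301L at 15 uM with trace Alexa 594 label, heparin inducer 20 uM, pH 7 sodium acetate buffer, 37 C for 6 hr; endpoint ThT signal.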
Tau fibril FP = blocks human tau fibril formation measured by polarization | P10636 | K18 P301L tau heparin fibrillization, Alexa594 FP, 6 h | Potency, µM (series often up to 57.7 µM), for the others: at the top dose activity, negative = inhibition, usual class: inhibitors | AID 1468 | 280,000 tested, 0.39% active; further: nearly all actives have a fitted effect of over 55% in size
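Compound effects on tau fibrillization are measured by Alexa 594 fluorescence polarization (ex 555, em 632 nm). K18 P301L tau is used at 15 uM with 0.24 uM labeled tracer, and 20 uM heparin induces aggregation over 6 hr at 37 C.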
Numbers without * were called inactive; ? = inconclusive; nt = no result given; ! = not active in a repeat; [ ] = dose if it differs, or a comment. Unless noted, the call rests on the fitted dose curve; in most records, active means well fitted curve in the direction sought with a large enough effect; inconclusive means small, poorly fitted or top-dose-only effect, or another doubt; inactive means no such curve, though single readings can be large; an effect the other way counts as inactive or inconclusive. Unless noted, on the % scale 0 is the no-effect control and ±100 the full control effect; potency means the concentration at half of the fitted maximal effect.

SMILES | NPSR antagonist | HPGD inh | Tau fluor cs | ALDH1A1 block | Tau ThT inhib | Tau fibril FP
CN1c2ccsc2/C(=N/NC(=O)c2c(F)cccc2F)CS1(=O)=O | -7%[46.1 µM] | ? | -6% | ? | -5% | -12%
COc1ccc(/C=N/NC(=O)c2cccc([N+](=O)[O-])c2)cc1OS(=O)(=O)c1ccccc1 | -16%[46.1 µM] | -11% | 14µM*[quencher] | ? | -13% | -4%
COc1ccc(NC(=O)c2ncoc2-c2ccco2)cc1Cl | nt | nt | -22% | nt | ? | -10%
Cc1cccc(-c2nc3c(cnn3-c3ccccc3)c(=O)n2-c2cccc(Cl)c2)c1 | nt | nt | -16% | nt | -11% | -12%
O=c1c2cnn(-c3ccccc3)c2nnn1/N=C/c1cccnc1 | 0%[46.1 µM] | -7% | 5% | 0.4µM* | -9% | 2%
O=C(Nc1ccc(Cl)c(Cl)c1)C1=Cc2ccccc2OC1 | -15%[46.1 µM] | ? | ? | ? | ? | 16µM*
Cc1cccc(C(=O)Nc2sc3c(c2C(=O)Nc2ccccc2)CCC3)c1 | nt | nt | -8% | nt | 0% | -3%
CSc1ccc(S(=O)(=O)NCCSC(C)(C)C)cc1 | -16%[46.1 µM] | -12% | -20% | 7.9µM* | -2% | 3%
Cc1nc(-c2cccc(NC(=O)Nc3ccc([N+](=O)[O-])cc3)c2)no1 | nt | nt | 8.9µM*[quencher] | nt | ? | 13µM*
COc1ccccc1-n1cc(-c2ccc(Cl)cc2)[nH]c1=O | -4% | -6% | -7% | 11µM* | -7% | 11%
CCNc1ccc2noc3c2c1C(=O)c1ccccc1-3 | -17%[46.1 µM] | -18% | ? | -7% | 7.9µM* | 28µM*
O=C(C(=O)N1CCOCC1)c1cn(CC(=O)N2CCc3ccccc3C2)c2ccccc12 | 12% | nt | -8% | 20µM* | -6% | -4%
O=C(C[n+]1cccc(CO)c1)Nc1nc2ccccc2s1 | -1% | nt | -2% | -11% | -9% | 8%
CC(OC(=O)c1ccc(F)cc1)C(=O)Nc1nc(-c2cccc([N+](=O)[O-])c2)cs1 (stereo not given) | -13% | -15% | ? | -3% | -20% | 7%
NC(=O)CNC(=O)[C@@H]1CC2(CC(c3cccc([N+](=O)[O-])c3)=NO2)CN1C(=O)c1ccccc1 (stereo not given in full) | 7%[46.1 µM] | -11% | 6% | 1µM* | 5% | ?
CN(C)S(=O)(=O)c1cc(S(=O)(=O)N(C)C)c(Cl)cc1N | -2%[46.1 µM] | -6% | 8% | 13µM* | 3% | -1%
COCCOC(=O)C1=C(C)NC2=C(C(=O)CC(C)(C)C2)C1c1cc2c(cc1Br)OCO2 (stereo not given) | ? | -26% | -11% | -14% | -3% | -6%
Cc1ccc(Nc2c(-c3ccncc3)nc3ccc(C)cn23)cc1 | nt | nt | -28% | nt | ? | 14%
C=CCOn1c(=O)c(-c2ccc(OC)c(OC)c2)[n+]([O-])c2ccccc21 | -11%[46.1 µM] | -28% | -16% | ? | ? | -9%
O=C(C[n+]1ccccc1)c1ccc(NC(=O)c2ccccc2)cc1 | -11% | nt | -17% | 2% | -16% | -2%
Cc1ccccc1C(=O)Nc1ccc2nc(Nc3cccc(C(F)(F)F)c3)cc(C)c2c1 | nt | nt | 5.6µM*[quencher] | nt | -23% | ?
Cc1nn(Cc2ccccc2Cl)c2sc(C(=O)OC3CCCC3=O)cc12 (stereo not given) | -29%[46.1 µM] | -26% | -14% | 8.9µM* | -6% | -20%
Clc1ccccc1CN1CCN(/N=C/C=C\c2ccco2)CC1 | -27% | nt | -21% | 3.2µM* | ? | -1%
COc1ccccc1/C=N/NC(=O)c1cccc(NC(=O)c2ccccc2Cl)c1 | -2% | nt | -11% | 20µM* | -7% | -11%
CC(C)NC(=O)COC(=O)c1cc(Br)ccc1Cl | -3% | 22µM* | 0% | -5% | -1% | 6%
SMILES | NPSR antagonist | HPGD inh | Tau fluor cs | ALDH1A1 block | Tau ThT inhib | Tau fibril FP
O=C(Nc1ccccc1)c1ccc(S(=O)(=O)N2CCOCC2)cc1 | -11%[46.1 µM] | -13% | -8% | -8% | -16% | -1%
O=C1Cc2cccc3cccc1c23 | 11%[46.1 µM] | ? | 3% | ? | -5% | 5%
COC(=O)c1c(-c2cccs2)csc1NC(=O)COc1ccc(C(C)C)cc1 | nt | nt | -17% | nt | 28µM* | ?
CC(=O)CSc1nnc2c3ccccc3nc(C(C)(C)C)n12 | -14% | nt | -9% | 3.5µM* | -2% | 1%
COc1ccc(-c2cc(N)n(S(=O)(=O)c3c(F)c(F)c(F)c(F)c3F)n2)cc1OC | ? | -21% | -20% | 32µM* | ? | -8%
CCCCc1cc(=O)oc2cc(C)c(CN3CCCC3)c(O)c12 | -8%[46.1 µM] | -17% | -9% | 22µM* | -14% | -7%
O=C(Nc1ccc(N2CCCCC2)c(Cl)c1)c1cccnc1 | -12%[46.1 µM] | -13% | ? | ? | ? | 16%
CCC(C(=O)Nc1cc(Cl)c(OC)cc1OC)c1ccccc1 (stereo not given) | -26% | nt | -30% | 20µM* | -9% | 1%
CCc1cc(C=NC2CCCCC2)c(O)s1 | 15%[46.1 µM] | 4.5µM* | -10% | ? | -5% | 7%
S=C(NCc1ccc(Cl)cc1)Nc1ccccc1 | -52% | 18µM* | -1% | -6% | 5% | 4%
Cc1cccc(NC(=O)c2ccc(N3CCOCC3)c([N+](=O)[O-])c2)n1 | 6% | nt | -4% | ? | ? | -4%
NS(=O)(=O)c1ccc(NCc2ccccc2OCc2ccccc2F)cc1 | -16%[46.1 µM] | -8% | -22% | 8% | -16% | 13%
Cc1cc(NC(=O)c2ccc([N+](=O)[O-])cc2Cl)ccc1NC(=O)c1ccco1 | 6% | -7% | -14% | 8% | ? | 9%
O=C(/C=C/c1ccccc1)Nc1ccc(N2CCCCC2)cc1 | 8% | -8% | ? | 6% | ? | 14%
Cc1cccc(CCNC(=O)c2ccc3c(c2)nc2n3CCCCC2)c1 | nt | nt | -12% | nt | ? | -5%
Cc1ccc(SCC(=O)Nc2cc([N+](=O)[O-])ccc2O)cc1 | 21% | nt | -30% | ? | ? | -2%
COc1ccccc1-n1c(C)c2c(OC)cccc(=O)c2c1C | 8% | 11µM* | -9% | ? | ? | -4%
O=C1CC(N2CCC(O)CC2)C(=O)N1c1ccc(Br)cc1 (stereo not given) | -5%[46.1 µM] | -9% | 3% | 22µM* | -7% | 4%
COCCCNc1ncnc2c1cnn2-c1ccc(C)cc1C | -4%[46.1 µM] | 7.9µM* | 4% | -6% | 3% | 1%
